“And” between values parts separate entries of the source, which are not always exact repeats. Equal entries are not always repeated. Records with an inconclusive call do not appear. Values without a mark were called inactive. The source made the active and inactive calls. The call rests on the fitted dose curve; in most records, active means well fitted curve in the direction sought with a large enough effect; inconclusive means small, poorly fitted or top-dose-only effect, or another doubt; inactive means no such curve, though single readings can be large; an effect the other way counts as inactive or inconclusive. Where a SMILES comes first, the peptide text is derived from it. [ ]: non-standard residue; d: D form. Hyp = O=C(O)[CH]1C[CH](O)CN1; Phe(ol) = N[CH](CO)Cc1ccccc1; Iva = CC[C](C)(N)C(=O)O; Aib = CC(C)(N)C(=O)O
Experiments:
[1] = Primary qHTS for inhibitors of nuclear receptor binding SET domain protein 2 (NSD2) in an isogenic RCH-ACV NSD2 p.E1099K mutant (9B) (AID 1645876)
[2] = Primary qHTS for inhibitors of nuclear receptor binding SET domain protein 2 (NSD2) in an RCH-ACV wild type WT cells (2C) (AID 1645877)
Further: nearly all actives have a fitted effect of over 70% in size.
On the % scale 0 is the no-effect control and ±100 the full control effect; potency means the concentration at half of the fitted maximal effect.

Structure (SMILES) | Potency [1] | Potency [2] | activity change, negative = viability loss [1] | activity change, negative = cell killing [2]
CN[C@@H]1[C@H](O[C@H]2[C@H](O[C@@H]3[C@@H](O)[C@H](O)[C@@H](N=C(N)N)[C@H](O)[C@H]3N=C(N)N)O[C@@H](C)[C@]2(O)CO)O[C@@H](CO)[C@H](O)[C@H]1O | inactive | inactive |  | 
C/C1=C\CCC2=CC(OC2=O)C(C)(C)/C=C/C1=O (configuration not stated) | 6.49 µM (active) | 2.9 µM (active) |  | 
C[C@@H]1CC[C@]2(C(=O)O)CC[C@]3(C)C(=CCC4[C@@]5(C)CC[C@H](O)[C@](C)(C(=O)O)C5CC[C@]43C)C2[C@]1(C)O (some centres not stated) | inactive | inactive |  | 
C[C@H]1CC[C@@]2(OC1)O[C@H]1CC3[C@@H]4CC[C@@H]5C[C@@H](O[C@@H]6O[C@H](CO)[C@@H](O[C@@H]7O[C@@H](C)[C@H](O)[C@@H](O)[C@H]7O)[C@H](O)[C@H]6O[C@@H]6O[C@H](CO)[C@@H](O)[C@H](O)[C@H]6O)CC[C@]5(C)C4CC[C@]3(C)[C@H]1[C@@H]2C (some centres not stated) | 3.88 µM (active) | 3.88 µM (active) |  | 
C=CC(C)(C)C12CC3C(=O)N4C(CC5(C(C)(C)C=C)c6ccccc6NC45)C(=O)N3C1Nc1ccccc12 (configuration not stated) | inactive | inactive |  | 
COc1ccccc1C(=O)Nc1cccc(NC(=O)c2cccc(C)c2)c1 | inactive | inactive |  | 
COc1cc(N2CCC(N3CCN(C)CC3)CC2)ccc1Nc1ncc(Cl)c(Nc2ccccc2P(C)(C)=O)n1 | 3.65 µM (active) and 1.05 µM (active) | 4.09 µM (active) and 1.48 µM (active) |  | 
O=C(Nc1cnc(Cl)nc1)c1ccc(F)c(F)c1 | inactive | inactive |  | 
CC(C)n1cnc2c(-c3cnc(N)nc3)nc(N3CCOCC3)nc21 | 0.159 µM (active) | 0.224 µM (active) |  | 
C=C1CCC2C(C)(C(=O)O)CCCC2(C)C1CCC1=CCOC1=O (configuration not stated) | inactive | inactive |  | 
C=C[C@@]1(C)CCC2C(=CCC3[C@]2(C)CCC[C@@]3(C)C(=O)O)C1 (some centres not stated) | inactive | inactive |  | 
C=C1CC[C@@H](O)[C@]2(C)CC[C@H]3C(=C)C(=O)O[C@@H]3[C@@H]12 | 20.5 µM (active) | 16.3 µM (active) |  | 
CC1=CC2/C=C(\C)CCC(O)C(=O)C(O)CC(=O)C23C(=O)NC(CC(C)C)C3C1C (configuration not stated) | 11.2 µM (active) | 6.32 µM (active) |  | 
CC(O)(C(=O)C1CC1(CO)COC1OC(CO)C(O)C(O)C1O)C1C(O)CC2C3CC=C4CC(O)CC(O)C4(C)C3C(O)CC21C (configuration not stated) | 0.342 µM (active) | 0.383 µM (active) |  | 
C=C[C@@]12COC(=O)C(=C)[C@@H]1[C@@H](O)[C@H](C(=C)C(=O)OC)[C@@H](O)C2 | inactive | inactive |  | 
C=C(C)C(=O)OC1CC2(C)OC(=CC2=O)C(=C)CC2OC(=O)C(=C)C12 (configuration not stated) | 0.8 µM (active) | 0.253 µM (active) |  | 
O=c1cc(NCCCN[C@@H]2CCOc3c(Br)cc(Br)cc32)[nH]c2ccsc12 | 20.5 µM (active) | 20.5 µM (active) |  | 
CC(/C=C/C(=O)NO)=C\[C@@H](C)C(=O)c1ccc(N(C)C)cc1 | 183 nM (active) and 1.05 µM (active) | 183 nM (active) and 934 nM (active) |  | 
C=C(C)C(=O)O[C@H]1[C@H]2C(=C)C(=O)O[C@@H]2/C=C(\CO)CC/C=C(/C=O)[C@@H]1O | 12.7 µM (active) | 4.5 µM (active) |  | 

Structure (SMILES) | Potency [1] | Potency [2] | activity change, negative = viability loss [1] | activity change, negative = cell killing [2]
CN1CCc2cc3c(cc2C(=O)Cc2cc4c(cc2C1)OCO4)OCO3 | inactive | inactive |  | 
C=C1C(=O)O[C@@H]2[C@H]3C(C)=CC(=O)C3=C(C)CC[C@@H]12 | 2.9 µM (active) | 2.05 µM (active) |  | 
CCn1nc(C2CCN(C(=O)CCO)CC2)nc1-c1cnc(N)c(-c2nnc(C(C)(C)C)o2)n1 | 164 nM (active) and 296 nM (active) | 64.9 nM (active) and 263 nM (active) |  | 
CCC(C)(NC(=O)C(CCC(N)=O)NC(=O)C1CC(O)CN1C(=O)C(C)(C)NC(=O)C(C)(C)NC(=O)C(CC(C)C)NC(=O)CNC(=O)C(NC(=O)C(C)(C)NC(=O)C(C)(C)NC(=O)C(C)(C)NC(=O)C(Cc1ccccc1)NC(C)=O)C(C)C)C(=O)N1CC(O)CC1C(=O)NC(C)(C)C(=O)NC(CO)Cc1ccccc1 (configuration not stated) (Ac-F[Aib][Aib][Aib]VGL[Aib][Aib][Hyp]Q[Iva][Hyp][Aib][Phe(ol)]; configuration not given here) |  |  | -11.4% [at 9.23 µM] | -29.8% [at 9.23 µM]
CC(=O)O[C@@H]1CC[C@@]2(C)[C@H](CC[C@@H]3[C@@H]2C[C@H](OC(C)=O)[C@]2(C)[C@@H](C(C)=O)CC[C@@H]32)C1 | 23 µM (active) | 23 µM (active) |  | 
COC(=O)C[C@H]1[C@]2(C)C3=C(C)[C@H](c4ccoc4)C[C@H]3O[C@@H]2[C@H](O)C2[C@](C)(C(=O)OC)C=CC(=O)[C@@]21C (some centres not stated) | inactive | inactive |  | 
O=c1[nH]cnc2c([C@@H]3N[C@H](CO)[C@@H](O)[C@H]3O)c[nH]c12 | inactive | inactive |  | 
COc1ccc(-c2ccccc2)cc1NS(=O)(=O)c1cc(Cl)cc(Cl)c1O | inactive | inactive |  | 
C[C@@H]1C[C@H]2O[C@@]3(O[C@@H]2C(C)(C)O)C(O)[C@@]2(C)C4CCC5C(C)(C)[C@@H](O[C@H]6OC[C@H](O)[C@@H](O)[C@@H]6O)CC[C@@]56C[C@@]46CC[C@]2(C)C13 (some centres not stated) | inactive | inactive |  | 
COc1cc(C(C)C)c(Oc2cnc(N)nc2N)cc1I | 16.3 µM (active) | 16.3 µM (active) |  | 
CC(C)=CCC/C(C)=C/COCC1OC(n2ccc(=O)[nH]c2=O)C(O)C1O (configuration not stated) | 4.01 µM (active) | 2.01 µM (active) |  | 
COc1cc(O)c2c(c1)C1OC1C[C@H](O)[C@H](O)C(=O)/C=C\C[C@H](C)OC2=O (some centres not stated) | 3.25 µM (active) | 2.05 µM (active) |  | 
OC1C=C2C3CN(Cc4cc5c(cc43)OCO5)C2CC1O (configuration not stated) | 6.49 µM (active) | 7.28 µM (active) |  | 
COC1CC(=O)C23C(=O)NC(Cc4c[nH]c5ccccc45)C2C(C)C2(C)OC2C3/C=C/CC(C)CC1O (configuration not stated) | 3.17 µM (active) | 2.52 µM (active) |  | 
CC(C)(CNC(=O)c1cccc(-c2noc(C(F)(F)F)n2)c1)c1coc(-c2ccccc2)n1 | 20.9 µM (active) | 23.5 µM (active) |  | 
CCOc1cc(C(C)(C)C)ccc1C1=NC(C)(c2ccc(Cl)cc2)C(C)(c2ccc(Cl)cc2)N1C(=O)N1CCN(CCCS(C)(=O)=O)CC1 (configuration not stated) | 0.817 µM (active) | 0.258 µM (active) |  | 
C=C1CC[C@H]2C(=C)CC[C@H]3C(=C)C(=O)O[C@@H]3[C@@H]12 | 16.3 µM (active) | 10.3 µM (active) |  | 
Cc1cc(F)c(C(=O)Nc2cccc(-c3nncn3C(C)C)n2)cc1-n1cnc(C2CC2)c1 | 11.8 µM (active) | 9.34 µM (active) |  | 
C=C1CC[C@@H](O)[C@]2(C)C[C@H]3OC(=O)C(=C)[C@H]3CC12 (some centres not stated) | 16.3 µM (active) | 12.9 µM (active) |  | 

Structure (SMILES) | Potency [1] | Potency [2] | activity change, negative = viability loss [1] | activity change, negative = cell killing [2]
NC(=O)c1cnc(N[C@@H]2CCCC[C@@H]2N)nc1Nc1cccc(-n2nccn2)c1 | 1.32 µM (active) | 1.32 µM (active) |  | 
Cc1ccc(-c2c(C(=O)CCl)n(CCCO)c3ncnc(N)c23)cc1 | 20.5 µM (active) | 23 µM (active) |  | 
CC(=O)OC1C(O)CC2(C)C(CCC3(C)C2CC=C2C4C5(CCC(CO[C@@H]6O[C@H](CO)[C@@H](O)[C@H](O)[C@H]6O)(OC5=O)C4(C)O)C(O)CC23C)C1(C)C (some centres not stated) | inactive | inactive |  | 
COc1cc(O)cc(OC2OC(CO)C(O)C(O)C2O)c1 (configuration not stated) | inactive | inactive |  | 
C/C(=C\CO[C@@H]1O[C@H](CO[C@H]2OC[C@](O)(CO)[C@H]2O)[C@@H](O)[C@H](O)[C@H]1O)C(C)(C)O | inactive | inactive |  | 
CCCCCCCCn1cc(CN(CC)CC)c2cc(-c3cnc(N)nc3)ccc21 | 4.09 µM (active) | 3.25 µM (active) |  | 
CC(=O)NC(C(=O)O[C@H]1CCC(C)(C)[C@@H]2CC=C3C(=O)OCC3(O)[C@@]12C)C(C)C (some centres not stated) | 8.01 µM (active) | 12.7 µM (active) |  | 
CCC(C)C1NC(=O)C(Cc2ccccc2)NC(=O)C(CCCCCC(=O)C(O)CO)NC(=O)C2CCCCN2C1=O (configuration not stated) | 6.08 µM (active) | 2.16 µM (active) |  | 
Cn1ncnc1[C@H]1c2n[nH]c(=O)c3cc(F)cc(c23)N[C@@H]1c1ccc(F)cc1 | 200 nM (active) and 148 nM (active) | 28.2 nM (active) and 66.1 nM (active) |  | 
C=C1C(=O)O[C@@H]2C[C@@]3(C)CCCC(=C)[C@]3(O)C[C@H]12 | 8.17 µM (active) | 6.49 µM (active) |  | 
C=C1C(=O)O[C@@H]2C[C@@]3(C)C[C@@H](O)C[C@H](C)C3=C[C@H]12 | 7.28 µM (active) | 5.15 µM (active) |  | 
O=C(NCCCNC(=O)c1ccc[nH]c1=O)c1cc(-c2ccccc2)on1 | 8.33 µM (active) | 9.34 µM (active) |  | 
CC(C)(C)[C@H](NC(=O)c1ccc(N)c(Cl)c1)C(=O)N1CCC[C@H]1C(=O)N[C@H](C#N)CC(=O)O | inactive | inactive |  | 
C=C1C(=O)O[C@H]2C[C@@H](C)[C@@H]3CCC(=O)[C@@]3(C)C[C@H]12 | 3.65 µM (active) | 3.65 µM (active) |  | 
C=C1CC2OC(=O)C(=C)C2C(OC(=O)/C(C)=C\C)CC2(C)OC1=CC2=O (configuration not stated) | 2.01 µM (active) | 1.01 µM (active) |  | 
C=C1CC[C@@H]2[C@](C)(CO)[C@H](O)CC[C@@]2(C)[C@@H]1CC(=O)C1=CCOC1=O | inactive | inactive |  | 
COc1cc(CCC2=NN=C(NC(=O)c3ccc(N4C[C@@H](C)N[C@@H](C)C4)cc3)C2)cc(OC)c1 | 5.78 µM (active) | 5.78 µM (active) |  | 
COC(=O)C1=CO[C@@H](O[C@@H]2O[C@H](CO)[C@@H](O)[C@H](O)[C@H]2O)[C@H]2[C@@H]1C=C[C@]21C=C([C@H](C)OC(=O)/C=C/c2ccc(O)cc2)C(=O)O1 | 0.383 µM (active) | 0.483 µM (active) |  | 

Source: PubChem BioAssay (NCATS)
